Data reported in PubChem BioAssay AID1159580 (chemical genetic matrix, 2015).
About 2,000 (36%) of roughly 5,500 compounds were called active. Another 18% or so got no clear call; they are omitted. No stated cut-off is given here; in the data, active means normalized growth mostly below about 0.91 (no sharp cut-off); inconclusive means no clear call, values can overlap the other calls; inactive means mostly above about 0.92. The list shows a part of the results.

Experiment: chemical genetic growth profiling, strain panel (AID 1159580);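 further: tested at 20 µM; growth read once vehicle control cultures reached saturation at 30 °C; 1 = growth at the plate median or of vehicle wells; lower values mean less growth of the strain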
Conditions: S. cerevisiae deletion strains, growth OD

Measured: normalized growth

N#Cc1nccnc1N1CCN(C(=O)Nc2cc(Cl)cc(Cl)c2)CC1
inactive: locus YAR019C, strain CDC15, active compounds read low 0.963 | locus YBL105C, strain PKC1, active compounds read low 0.972 | locus YBR135W, strain CKS1, active compounds read low 0.947 | locus YBR136W, strain MEC1, active compounds read low 0.972 | locus YBR160W, strain CDC28, active compounds read low 0.965 | locus YDL017W, strain CDC7, active compounds read low 0.969 | locus YDL028C, strain MPS1, active compounds read low 0.965 | locus YDL101C, strain DUN1, active compounds read low 0.975 | locus YDL108W, strain KIN28, active compounds read low 0.968 | locus YDL132W, strain cdc53, active compounds read low 0.967 | locus YDL214C, strain PRR2, active compounds read low 0.955 | locus YDR052C, strain DBF4, active compounds read low 0.969 | locus YDR054C, strain cdc34, active compounds read low 0.952 | locus YDR226W, strain ADK1, active compounds read low 0.965 | locus YDR477W, strain SNF1, active compounds read low 0.923 | locus YER123W, strain YCK3, active compounds read low 0.946 | locus YER133W, strain GLC7, active compounds read low 0.967 | locus YFL009W, strain cdc4, active compounds read low 0.951 | locus YFL029C, strain CAK1, active compounds read low 0.958 | locus YFR003C, strain YPI1, active compounds read low 0.972 | locus YFR019W, strain FAB1, active compounds read low 0.947 | locus YFR028C, strain CDC14, active compounds read low 0.966 | locus YGR040W, strain KSS1, active compounds read low 0.946 | locus YGR052W, strain FMP48, active compounds read low 1.05 | locus YGR092W, strain DBF2, active compounds read low 0.896 | locus YHR079C, strain IRE1, active compounds read low 0.739 | locus YHR082C, strain KSP1, active compounds read low 0.964 | locus YHR205W, strain SCH9, active compounds read low 0.946 | locus YIL147C, strain SLN1, active compounds read low 0.966 | locus YJL095W, strain BCK1, active compounds read low 0.824 | locus YJL128C, strain PBS2, active compounds read low 0.954 | locus YJL157C, strain FAR1, active compounds read low 0.925 | locus YJR016C, strain ILV3, active compounds read low 0.952 | locus YJR066W, strain TOR1 (second series), active compounds read low 0.934 | locus YJR066W, strain TOR1, active compounds read low 0.891 | locus YKL048C, strain ELM1, active compounds read low 0.959 | locus YKL067W, strain YNK1, active compounds read low 0.959 | locus YKL101W, strain HSL1, active compounds read low 0.938 | locus YKL193C, strain SDS22, active compounds read low 0.961 | locus YKL203C, strain TOR2, active compounds read low 0.985 | locus YLR113W, strain HOG1, active compounds read low 0.892 | locus YLR133W, strain CKI1, active compounds read low 0.942 | locus YLR403W, strain SFP1, active compounds read low 0.949 | locus YML070W, strain DAK1, active compounds read low 0.94 | locus YMR001C, strain CDC5, active compounds read low 0.968 | locus YMR205C, strain PFK2 (second series), active compounds read low 0.947 | locus YMR277W, strain FCP1, active compounds read low 0.97 | locus YNL006W, strain LST8, active compounds read low 0.961 | locus YNL020C, strain ARK1, active compounds read low 0.934 | locus YNL161W, strain CBK1, active compounds read low 0.961 | locus YNL183C, strain NPR1, active compounds read low 0.952 | locus YNL207W, strain RIO2, active compounds read low 0.971 | locus YNL222W, strain SSU72, active compounds read low 0.967 | locus YNL307C, strain MCK1 (second series), active compounds read low 0.941 | locus YOL078W, strain AVO1, active compounds read low 0.961 | locus YOL136C, strain PFK27, active compounds read low 0.924 | locus YOR061W, strain CKA2, active compounds read low 0.931 | locus YOR119C, strain RIO1, active compounds read low 1.02 | locus YOR231W, strain MKK1, active compounds read low 0.883 | locus YOR329C, strain SCD5, active compounds read low 0.971 | locus YPL031C, strain PHO85, active compounds read low 0.9 | locus YPL153C, strain RAD53, active compounds read low 0.906 | locus YPL204W, strain HRR25, active compounds read low 0.915 | locus YPL209C, strain IPL1, active compounds read low 0.974 | locus YPL256C, strain CLN2, active compounds read low 0.922 | locus YPR025C, strain CCL1, active compounds read low 0.959 | locus YPR106W, strain ISR1, active compounds read low 0.986 | locus YPR111W, strain DBF20, active compounds read low 0.958 | strain NNK1, active compounds read low 0.973 | strain TSCII, active compounds read low 0.953
active: locus YHR030C, strain SLT2, active compounds read low 0.714
